# Measured values: PubChem BioAssay (Tox21)
# A number with no mark means an inactive call. Active and inactive are the calls of the source. Calls follow the shape of the dose curve; as a rule, active = well fitted cell-killing curve with a large enough effect in the repeat runs; inconclusive = weak or mixed curves, or effect the other way; inactive = flat fitted curve, though single readings scatter.
# Assay: qHTS assay to identify small molecule HDAC inhibitors - cell viability counter screen (AID 1259365); also: nearly all actives have a fitted effect of over 50% in size
# Details: HCT-116 viability, CellTiter-Glo ATP luminescence, 2 h; series mostly up to 92.4 µM; activity change, negative = cytotoxicity: at the top concentration
# Source text: U.S. Tox21 Program National Center for Advancing Translational Sciences [NCATS] NIH Chemical Genomics Center [NCGC] U.S. Environmental Protection Agency [EPA] National Institutes of Environmental Health Sciences [NIEHS] National Toxicology Program [NTP] U.S. Food and Drug Administration [FDA] Tox21 Assay Overview: Histone deacetylases (HDACs) are a group of epigenetic enzymes that regulate gene expression by histone deacetylation. HDACs are capable of introducing epigenetic modifications and such aberrations contribute to the onset and progression of several human diseases, thus making HDACs a popular therapeutic target. For identifying endogenous class I/II HDAC inhibitors a homogenous, luminogenic HDAC I/II cell based assay was used to measure the relative activity of class I and II HDACs from cells. Wild type HCT-116 cells were used to screen Tox21 compound libraries for identifying class I/II HDAC inhibitors.
# Tox21 Assay Protocol Summary: HCT-116 cells were dispensed at 1,500 per well in 5uL of culture medium into white solid bottom 1536-well plates (Greiner Bio-One, Monroe, NC) using a Multidrop Combi (Thermo Scientific, Waltham, MA) dispenser. The assay plates were incubated at 37 C and 5% CO2 for an overnight, and then 23nL of compounds dissolved in DMSO and positive control were transferred using a Pintool station (Wako, San Diego, CA). The assay plates were incubated at 37C and 5% CO2 for 2hr. After compound treatment, 4uL of CellTiter-Glo reagent (Promega Corporation, Madison, WI) was added to each well of the assay plates using Flying Reagent Dispenser (FRD, Aurora Discovery, San Diego, CA) and incubated the assay plates at room temperature for 30min. The luminescence signal was quantified using a ViewLux plate reader (Perkin Elmer, Shelton, CT).
# % is scaled to controls: 0 for no effect and ±100 for the full control effect.
SMILES,"activity change, negative = cytotoxicity",Potency
O=[N+]([O-])O[C@H]1CO[C@H]2[C@@H]1OC[C@H]2O[N+](=O)[O-],-0.138% [at 42.5 µM],–
CC(C)c1ccc(OP(=O)(Oc2ccc(C(C)C)cc2)Oc2ccc(C(C)C)cc2)cc1,–,inactive
CCC(C)Cl (stereo not given),0.415%,–
CC(CC(C(N)=O)(c1ccccc1)c1ccccc1)N(C)C (stereo not given),-6.08% [at 42.5 µM],–
CC1(C)[C@H](C(=O)O[C@H](C#N)c2cccc(Oc3ccccc3)c2)[C@@H]1C=C(Br)Br,–,inactive
OCC1CO1 (stereo not given),–,inactive
C=CCOC(=O)C(C)(C)OC(=O)c1cc(-n2c(=O)cc(C(F)(F)F)n(C)c2=O)ccc1Cl,4.37%,–
COCc1cnc(C2=NC(C)(C(C)C)C(=O)N2)c(C(=O)O)c1 (stereo not given),2.25%,–
O=C(O)C(F)(F)C(F)(F)C(F)(F)C(F)(F)C(F)(F)C(F)(F)C(F)(F)C(F)(F)F,0.0284%,–
CCC[N+](CCC)(CCC)CCC,4.38%,–
CCOP(=S)(OCC)Oc1ccc(S(C)=O)cc1 (stereo not given),1.69%,–
CCCCC1C(=O)NC(=O)N(C2CCCCC2)C1=O (stereo not given),-0.456% [at 42.5 µM],–
O=C(CCl)CCl,–,inactive
COc1ccc(C(=O)c2c(C)n(CCN3CCOCC3)c3ccccc23)cc1,3.3% [at 42.5 µM],–
O=S(=O)(c1ccccc1)c1ccccc1,-1.14%,–
O=C(O)C(O)C(O)C(=O)O (stereo not given),0.0377%,–
Nc1cc(Cl)cc(C(=O)O)c1Cl,–,inactive
c1ccc2c(c1)-c1cccc3cccc-2c13,–,inactive
CC(Cl)C(=O)O (stereo not given),8.34%,–
CCCCCCCCCCCCN=C(N)N,-3.51% [at 3.27 µM],–

SMILES,"activity change, negative = cytotoxicity",Potency
O=CC=O,0.819%,–
C=CCc1ccccc1O,5.18%,–
C#CC(O)(C=CCl)CC (stereo not given),-2.7% [at 42.5 µM],–
O=C(Cl)OCCOCCOC(=O)Cl,-1.47%,–
Nc1ccccc1C(=O)OCCc1ccccc1,–,inactive
CCCSP(=S)(OCC)Oc1ccc(SC)cc1 (stereo not given),-4.78%,–
C1CCNCC1,0.459%,–
CC(C)(C)OOC(C)(C)CCC(C)(C)OOC(C)(C)C,4.28%,–
O=C(NC(=O)c1cc(F)c(F)cc1Cl)Nc1cc(F)ccc1N1CCC(C(=O)O)CC1,-0.743% [at 42.5 µM],–
CC[N+]1(C)CCCC(OC(=O)C(O)(c2ccccc2)c2ccccc2)C1 (stereo not given),-1.15% [at 42.5 µM],–
Cc1cccc(C)c1NC1=NCCCS1,1.46% [at 42.5 µM],–
O=C(N/N=C/c1ccc([N+](=O)[O-])o1)c1cc([N+](=O)[O-])cc([N+](=O)[O-])c1O,5.44% [at 42.5 µM],–
CC(C)c1ccc(NC(=O)N(C)C)cc1,-4.96%,–
FC(Cl)(Cl)C(F)(Cl)Cl,1.3%,–
N#CC(C#N)=Cc1ccc(O)c(O)c1,-3.94% [at 42.5 µM],–
CCCC[N+]1(C)[C@@H]2CC(OC(=O)[C@H](CO)c3ccccc3)C[C@H]1[C@@H]1O[C@@H]12 (stereo not given in full),3.48% [at 42.5 µM],–
CCCN(CCC)c1c([N+](=O)[O-])cc(C(C)C)cc1[N+](=O)[O-],–,inactive
C=CC(=O)NC(C)(C)CC(C)=O,-0.0273%,–
CC(Cc1ccccc1)NCc1ccccc1Cl (stereo not given),-3.72% [at 42.5 µM],–
CCOP(=S)(S)OCC,1.54%,–
